Where “and” joins values, the source holds several entries; their conditions need not be identical. Equal entries are not always repeated. About 4,300 (8.3%) of roughly 52,000 compounds were called active. Cut-off read from the data, not from the text of the source: active = survival mostly below about 52% (no sharp cut-off); inactive = mostly above about 56%. Many of the other results were omitted from the sample, so actives are more common in it than they were. A structure can be active in one record and inactive in another.
What follows are compounds tested on DeltatarO mutant (assay: growth inhibition of S. aureus wild type versus tarO mutant, primary screen, teichoic acid synthesis inhibitors, RN4220, OD600 (AID 463173)). Conditions: OD600, 18 h, stronger effect = lower value, screened at 18.75 µg/mL (by protocol).

SMILES	survival
O=C(Cn1cnc2nc3c(cc2c1=O)CCCC3)Nc1ccc(F)cc1Cl	88% (inactive)
O=c1c2sccc2n(Cc2cc(=O)n3ccccc3n2)c(=O)n1-c1cccc(C(F)(F)F)c1	52% (inactive)
Cc1nc(-c2ccc(S(=O)(=O)NCc3ccc(N(C)C)cc3)cc2)co1	83% (inactive)
CSc1nc2sc3c(c2c(=O)n1Cc1ccccc1)CCC(C(C)(C)C)C3 (stereo unspecified)	114% (inactive)
Cc1cc(C)cc(NC(=O)c2ccc3c(c2)nnn3C2CCCC2)c1	128% (inactive)
Cc1ccc(Cl)cc1NC(=O)Cn1c(=O)n(CCC(=O)NCc2ccc3c(c2)OCO3)c(=O)c2sccc21	79% (active)
CCOc1ccc(Nc2oc(/C=C/c3cc(OC)c(OC)c(OC)c3)nc2C#N)cc1	58% (inactive)
COc1ccc(CCN2C(=O)c3[nH]nc(-c4ccccc4O)c3C2c2ccc(OC)cc2)cc1 (stereo unspecified)	29% (active)
Cc1cc(=O)n(Cc2ccccc2)c(=O)n1Cc1ccccc1	89% (inactive)
Clc1ccc(NC2CCCCC2)nn1	66% (active)
COc1cccc(Cn2c(Oc3cc(C)cc(C)c3)nc3c2c(=O)n(C)c(=O)n3C)c1	31% (active)
COc1cccc(N2CCN(C(=O)CCn3nc(C)c(S(=O)(=O)N4CCCC4)c3C)CC2)c1	92% (inactive)
COc1ccc2oc(-c3cccc(NC(=O)c4sc5c([N+](=O)[O-])cccc5c4Cl)c3)nc2c1	77% (inactive)
COc1cc(C)ccc1OCCSc1nnc(-c2ccc(C)cc2)o1	55% (inactive)
COc1ccc(CNC(=O)c2sc3nc[nH]c(=O)c3c2C)cc1	75% (inactive)
CCN(CC)C(=O)c1cc(-c2ccc(Cl)cc2)on1	36% (active)
Nc1nc(CC(=O)NN=C2CCCCCC2)cs1	65% (inactive)
O=C(NC1CCCCC1)c1cc2c(Cl)nc3ccccc3c2s1	80% (inactive)
N#CCN(CC#N)C(=O)c1cc(-c2ccccc2)nc2ccccc12	89% (inactive)
COc1ccccc1N1CCN(C(=O)c2cn(C)c3ccc(S(=O)(=O)N(C)C4CCCCC4)cc3c2=O)CC1	83% (inactive)
COc1ccc(NC(=O)Cn2cc(C(=O)c3ccccc3)c(=O)c3cc(OC)ccc32)c(OC)c1	92% (inactive)
CCc1ccc(CNC(=O)CCSCc2ccccc2F)cc1	96% (inactive)
COc1ccc(-n2c(SCC(=O)c3ccccc3)nc3c([nH]c4ccccc43)c2=O)cc1	98% (inactive)
Cc1ccccc1CNC(=O)CCSCc1cnn(-c2ccccc2)c1-n1cccc1	64% (inactive)

SMILES	survival
CCc1ccc(NC(=O)Cn2c(=O)n(Cc3ccco3)c(=O)c3cccnc32)cc1	82% (inactive)
COc1ccccc1N1CCN(c2cc(C)nc3c(-c4ccc(Cl)cc4)c(C)nn23)CC1	87% (inactive)
COc1ccc(OC)c(-c2cc(C(=O)Nc3c(C)nn(Cc4ccc(C)cc4)c3C)no2)c1	34% (active)
COc1ccc2oc(=O)c(C(=O)NCCc3c(C)[nH]c4ccc(F)cc34)cc2c1	46% (inactive)
Cc1cccc(Cn2nnc3c(=O)[nH]c(C4CCN(C(=O)c5ccccc5F)CC4)nc32)c1	46% (inactive)
Cc1ccc2nc(N(Cc3cccnc3)C(=O)c3ccc4c(c3)OCCO4)sc2c1	70% (inactive)
CCOC(=O)c1cc(S(=O)(=O)Nc2cc(OC)ccc2OC)[nH]n1	119% (inactive)
CCOC(=O)C1CCCN(C(=O)Cn2ncc3c4ccccc4n(C)c3c2=O)C1 (stereo unspecified)	121% (inactive)
COc1ccccc1CNC(=O)C1CCCN(S(=O)(=O)c2ccc3c(c2)CCCN3C(C)=O)C1 (stereo unspecified)	52% (active)
CCc1ccc(NC(=O)c2cccc(N3CCCS3(=O)=O)c2)cc1	81% (inactive)
CCc1ccc(CNC(=O)CSc2cc(=O)n(C)c3ccc(Cl)cc23)cc1	31% (active)
NCCS(=O)(=O)N1CCCC1	88% (inactive)
CCOc1ccc(N2CC(c3nc4ccccc4n3Cc3ccccc3F)CC2=O)cc1 (stereo unspecified)	103% (inactive)
COC(=O)c1scc(-c2ccc(C)cc2)c1S(=O)(=O)N1CCN(c2ccc(F)cc2)CC1	-4% (active)
CCc1nnc(NC(=O)c2nc(SCc3ccccc3C)ncc2Cl)s1	96% (inactive)
Cc1c(-c2nc(-c3ccccc3F)no2)nnn1-c1cc(F)ccc1F	84% (inactive)
Cc1ccc(-c2cc(C(F)(F)F)n3nc(-c4cccc(Br)c4)cc3n2)cc1	46% (active)
CS(=O)(=O)CCC(C(=O)Nc1cccc(C(F)(F)F)c1)N1Cc2ccccc2C1=O (stereo unspecified)	17% (active)
Cc1ccccc1CNc1nc(N(C)C)nc2c1cnn2C	72% (inactive)
O=C(CSc1nc(-c2cccc(Cl)c2)nc2cc(=O)[nH]n12)Nc1ccccc1	71% (inactive)
Cc1ccc(OC(=O)c2ccc3snnc3c2)cc1	115% (inactive)
Cc1ccc(NC(=O)c2cnn(-c3ccc(C)c(C)c3)c2C2CCN(C(=O)OC(C)(C)C)CC2)c(C)c1	109% (inactive)
CCOC(=O)c1c(C)oc2ccc(N(C(C)=O)S(=O)(=O)c3c(C)cc(C)cc3C)cc12	168% (inactive)
COc1cc(-c2noc(-c3ccc(N4CCOCC4)c([N+](=O)[O-])c3)n2)cc(OC)c1OC	66% (inactive)

SMILES	survival
CC(=O)Nc1ccc(NC(=O)c2cc3c(=O)n(Cc4cccnc4)ccc3nc2C)cc1	57% (inactive)
CCN1CCN(C(=O)c2ccc3c(c2)N(Cc2ccccc2)C(=O)c2ccccc2S3=O)CC1 (stereo unspecified)	104% (inactive)
COc1ccc(-c2cc(C(F)(F)F)n3nc(C(=O)Nc4cc(Cl)cc(Cl)c4)cc3n2)cc1	86% (inactive)
Cc1cccc(-c2noc(-c3ccc(N4CCOCC4)c([N+](=O)[O-])c3)n2)c1	67% (inactive)
Cc1ccc(Cl)c2sc(NC(=O)c3ccc(S(=O)(=O)N4CCCC4)cc3)nc12	63% (inactive)
CCC(C(=O)NC1CCCCC1)n1c(SCc2ccc(F)cc2)nc2ccncc21 (stereo unspecified)	73% (inactive)
Cc1nc2sccn2c(=O)c1S(=O)(=O)Nc1ccc(N2CCN(C)CC2)cc1	106% (inactive)
Cc1cc2c(cc1S(=O)(=O)Nc1cccc(C#N)c1)OCC(=O)N2	93% (inactive)
CCOC(=O)C1CCN(C(=O)c2ccc3c(c2)sc2nc(-c4ccc(OC)cc4)cn23)CC1	78% (inactive)
CCOc1ccccc1NC(=O)C(=O)c1cc(C)n(-c2ccc(F)cc2)c1C	114% (inactive)
COc1ccc(N2CCN(CNC(=O)c3ccccc3)CC2)cc1	95% (inactive)
Cc1cccc(CNC(=O)Cn2ccc3cc(S(=O)(=O)N4CCCC4)ccc32)c1	73% (inactive)
CCCCCSc1nc2sc3c(c2c(=O)n1-c1ccc(OC)cc1)CCN(C(C)=O)C3	-18% (active)
O=C(Cn1cc(C(=O)c2ccco2)c2ccccc21)Nc1ccccc1	41% (active) and 47% (inactive)
Cc1cc(C)c(NC(=O)CN2C(=O)CCSc3ccc(S(=O)(=O)N4CCCC4)cc32)c(C)c1	84% (inactive)
Cc1cccc(CS(=O)(=O)Cc2ccc(C(=O)NCc3ccc(Cl)cc3)o2)c1	130% (inactive)
Cc1ccc(NC(=O)Cn2c(=O)ccc3cc(S(=O)(=O)N4CCC(C)CC4)ccc32)cc1C	71% (inactive)
Cc1ccc(CNC(=O)CN(c2cc(C)cc(C)c2)S(=O)(=O)c2c(C)[nH]c(=O)[nH]c2=O)cc1	91% (inactive)
CCCCOC(=O)c1c(C)oc2ccc(NS(=O)(=O)c3ccc(F)cc3C)cc12	10% (active)
COc1ccc(-c2ccc3c(N)c(C(=O)NCc4ccc(C)cc4)sc3n2)cc1	69% (inactive)
CC(=O)N1c2c(cc(Br)cc2S(=O)(=O)Nc2ccccc2C)CC1C (stereo unspecified)	68% (inactive)
O=C(C1=C(N2CCCCC2)c2ccccc2S(=O)(=O)N1)c1ccccc1	94% (inactive)
COc1ccc2c(c1)c1c(c(=O)n(CCc3ccccc3)c(=O)n1Cc1cccc(F)c1)n2C	67% (inactive)
O=C(c1ccccc1)N1CCN(S(=O)(=O)c2ccccc2)CC1	68% (inactive)

SMILES	survival
COc1ccc(CN(Cc2ccco2)C(=O)COc2ccccc2Cl)cc1	51% (inactive)
CCOC(=O)c1ccc(NC(=O)CC2Nc3cccc4cccc(c34)NC2=O)cc1 (stereo unspecified)	28% (active)
COc1ccc(NC(=O)C(NC(=O)Cc2cccs2)c2ccc(OC)cc2)cc1 (stereo unspecified)	137% (inactive)
O=C(NCc1ccc(F)cc1)c1c(O)nc2ccccn2c1=O	44% (active)
CCCCOc1ccccc1NC(=O)Cn1c(-c2cncs2)nc2ccccc21	49% (active)
CCc1ccc(S(=O)(=O)Nc2cc3c(C(=O)OCc4ccccc4)c(C)oc3c3ccccc23)cc1	60% (inactive)
CC(C)(C)c1ccc(C(=O)NCC(c2cccs2)S(=O)(=O)c2ccc(F)cc2)cc1 (stereo unspecified)	90% (inactive)
Cc1ccccc1CNC(=O)CN1C(=O)C2CCCCN2c2ccc(C(=O)N3CCCC3)cc21 (stereo unspecified)	76% (inactive)
CCc1cccc(NC(=O)c2ccc(CN3C(=O)C(C)=C(c4ccc(OC)cc4)S3(=O)=O)cc2)c1	71% (inactive)
O=C(Cn1c(-c2cccs2)cc2ccccc21)NCCCN1CCN(c2ccccc2F)CC1	69% (inactive)
COc1ccc(-c2nc(S(=O)(=O)c3ccccc3)c(N3CCCCC3)o2)cc1	74% (inactive)
CCOC(=O)c1c(C)[nH]c(C)c1S(=O)(=O)N1CCCC(C(=O)Nc2ccc(C)c(N(C)C)c2)C1 (stereo unspecified)	88% (inactive)
Cc1cc(C)c2sc(N(Cc3cccnc3)C(=O)CCOc3ccccc3)nc2c1	115% (inactive)
CC(=O)c1ccc(NS(=O)(=O)c2ccc(Br)s2)cc1	47% (active)
O=C1CN(C(=O)c2ccccc2)C(c2ccc(F)cc2)c2cc(Br)ccc2N1 (stereo unspecified)	60% (inactive)
Oc1ccc(-c2cccc(-c3ccc(O)cc3)c2)cc1	27% (active)
CCCCNC(=O)CC1N=C2c3ccccc3N=C(SCC(=O)NCc3ccccc3Cl)N2C1=O (stereo unspecified)	72% (inactive)
COc1ccc(CNS(=O)(=O)c2cnc(N)nc2)cc1	-2% (active)
CSc1ncc(C(=O)N2CCN(c3cc(C)ccc3C)CC2)c(C)n1	72% (inactive)
CC(C)Oc1ccc(C(=O)N2CC(=O)Nc3ccc(F)cc3C2c2ccc(F)cc2)cc1 (stereo unspecified)	53% (inactive)
O=C(Nc1nc2c(F)cc(F)cc2s1)c1ccc2c(c1)OCCO2	85% (inactive)
O=C(O)CCc1ccco1	98% (inactive)
CSc1nnc2[nH]c(=O)cc(C)n12	69% (inactive)
CN(c1ncnc2onc(-c3cccc(Cl)c3)c12)C1CCCCC1	-17% (active)

— PubChem BioAssay AID463173 (ICCB-Longwood Screening Facility, Harvard Medical School, 2010)
